D1 agonist = human D1 receptor agonism; HEK293 T-REx D1 cells, calcium flux, agonist mode; activation, % at 2 µM; hit rate 1% among 360,000; also: 0% is about no effect
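Tetracycline-induced HEK293 TREx D1 cells, force-coupled to calcium signalling, were dye-loaded with a no-wash calcium kit. Compound was pin-added after a 10 s baseline. Fluorescence was read kinetically at 1 cycle/s for 180 s, with calcium rises flagged as agonism.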
D1 antagonist = human D1 dopamine receptor antagonism. P21728. HEK293 TREx D1 cells, calcium flux, dopamine EC80; stronger effect = lower value. activity change, negative = inhibition, % at 10 µM. hit rate 3.2% among 360,000. AID 504652; in the data active = activity change below about -30%; also: % is scaled to controls: 0 for no effect and ±100 for the full control effect
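Compound effects on dopamine-evoked calcium signalling were measured in tetracycline-induced HEK293 Trex D1 cells. Dopamine at EC80 followed a 180 s compound pre-read, and fluorescence was tracked kinetically for 180 s more.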
D1 PAM = enhances dopamine response at the human D1 receptor; P21728; HEK293 TREx D1 cells, calcium flux, dopamine EC20 potentiation; potentiation, % at 10 µM; hit rate 0.036% among 360,000; in the data active = potentiation above about 30%; also: 0% is about no effect
TRHR PAM = allosteric enhancers of human TRH receptor | AID 493056 | enhancement, % at 2 µM | hit rate 0.66% among 360,000 | TRHR cells, fluo-8 calcium fluorescence, EC20 TRH enhancement; in the data active = enhancement above about 30%; also: 0% is about no effect
Target sequence (P34981 whole entry, looked up): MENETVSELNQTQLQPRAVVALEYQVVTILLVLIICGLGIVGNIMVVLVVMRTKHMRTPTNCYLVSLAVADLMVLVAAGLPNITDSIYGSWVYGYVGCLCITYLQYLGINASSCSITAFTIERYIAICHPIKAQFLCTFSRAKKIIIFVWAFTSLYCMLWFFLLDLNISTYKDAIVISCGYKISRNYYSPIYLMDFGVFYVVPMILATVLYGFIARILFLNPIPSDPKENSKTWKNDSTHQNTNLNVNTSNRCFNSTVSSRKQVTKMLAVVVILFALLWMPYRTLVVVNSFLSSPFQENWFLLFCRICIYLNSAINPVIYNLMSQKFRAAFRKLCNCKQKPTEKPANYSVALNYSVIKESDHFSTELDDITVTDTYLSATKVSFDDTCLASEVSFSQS
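TRHR-expressing cells loaded with fluo-8 calcium dye were read kinetically (ex 480/em 530) during compound addition, then stimulated with an EC20 of TRH (10 nM final). Enhancement of the Gq-mediated intracellular calcium response was scored.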
USP1-UAF1 inh = USP1/UAF1 (human) deubiquitinase inhibition | O94782 | recombinant USP1/UAF1, Ub-Rhodamine cleavage fluorescence | Potency, µM (titrated, usually from 57.1 µM), for the others: at the top dose activity change, negative = inhibition, most hits filed as inhibitors | hit rate 0.23% among 390,000 | AID 743255; active = well fitted inhibition curve with a large enough effect; inconclusive = small, poorly fitted or top-dose-only effect; inactive = no such curve, though single readings can be large or run the other way; also: potency is read from the fitted curve at half-maximal effect; % is scaled to controls: 0 for no effect and ±100 for the full control effect; nearly all actives have a fitted effect of over 60% in size
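1 nM enzyme complex + cpd, 15 min RT; start with Ub-Rho 150nM final; kinetic fluorescence ex 480/em 540, 6 reads q60 s. Buffer 50mM HEPES pH 7.8, 0.5mM EDTA, 0.1 mg/ml BSA, 1mM TCEP, 0.01% Tween-20.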
TRHR agonist = TRH receptor (human) agonism | P34981 | TRHR cells, calcium flux fluo-8, FDSS agonist mode | activation, % at 2 µM | hit rate 0.18% among 360,000; also: 0% is about no effect
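TRHR-expressing cells loaded with fluo-8 calcium dye; 23 nL library compound pin-transferred, kinetic FDSS fluorescence (Ex 480/Em 530) recorded about 180 s for agonist-induced calcium release, before a 10 nM TRH EC20 addition for potentiator mode.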
The depositor's hits bear a star; ? = inconclusive; / = no result given; ! = not active in a repeat. Most compounds without a hit are left out; they make up all but 4.4% or so of the library. Rule as the data show it, unless noted: active = activation above about 30%; inactive = the rest.

SMILES	D1 agonist	D1 antagonist	D1 PAM	TRHR PAM	USP1-UAF1 inh	TRHR agonist
COc1ccc(CCNC(=S)NC(=O)c2ccccc2)cc1C	6	-33*	-7	-5	-13%	0
CC(C)(C)c1ccc(C(=O)NNc2ccc(F)cc2F)cc1	2	-8	-9	-8	-3%	0
CN(C)CCNC(=O)C1CCN(c2ncnc3c2nc2n3CCCCC2)CC1	-1	-24	3	12	-7%	0
O=C(NCc1ccccc1)c1c(Cl)nc(Cl)c(Cl)c1Cl	0	-42*	-10	0	-24%	1
Cc1ccccc1NC(=O)CSc1n[nH]c(-c2ccccn2)n1	3	1	6	35*	-25%	0
CCn1nc(C(=O)Nc2ccc(Cl)c(S(=O)(=O)N3CCOCC3)c2)c2ccccc2c1=O	4	-37*	-4	-7	-10%	1
CCn1nc(C)cc1C(=O)N1CCCC(C(=O)c2ccc3ccccc3c2)C1 (configuration not stated)	0	-5	-1	-13	-5%	-1
Cc1ccc(Nc2nc(N)nc(CN3CCc4ccccc4C3)n2)cc1	1	-37*	-8	2	-15%	0
CCOc1cc(/C=C2\SC(=S)N(Nc3ccccc3)C2=O)ccc1O	40*	-47*	-6	-2	-9%	35*
O=c1c(N2CCc3ccccc3C2)csc2ccc(F)cc12	13	5	-2	3	6%	1
N#C/C(=C\c1ccc(N2CCOCC2)o1)C(=O)NC1CCCCC1	69*	-3	-4	1	?	26
CCNc1nc(Cl)nc(NCCOc2ccc(C)cc2)n1	3	2	-5	1	-17%	1
O=C(CSc1n[nH]c(-c2ccccc2)n1)N1CCN(c2ccccc2F)CC1	0	-2	1	-3	?	-1
O=C1c2ccccc2N2C(=O)c3ccccc3C2N1Cc1ccco1 (configuration not stated)	0	-50*	-3	-4	-8%	-1
O=C(Nc1ccc([N+](=O)[O-])cc1)Nc1ccc2c(c1)OCCO2	39*	-41*	-14	-8	-6%	2
Cc1ccc(S(=O)(=O)NC(=O)NCCCN2CCOCC2)cc1	2	-56*	-10	-2	-13%	0
O=C(NCCc1csc(-c2cccc(F)c2)n1)C(=O)Nc1cc(F)ccc1F	23	-11	-1	0	?	1
Cc1cc(N/N=C/c2ccc(O)c(C)c2O)nc(-c2ccccc2O)n1	0	-32*	-9	-5	-7%	-1
CCOC(=O)c1ccc(Nc2cc(C)nc(C)c2C(=O)OCC)cc1	-1	/	-1	5	-6%	-1
CC(=O)N1CCCc2cc(S(=O)(=O)N3CCCC(C(=O)Nc4cccc(Cl)c4C)C3)ccc21 (configuration not stated)	2	-44*	-5	-15	-7%	0
O=C(O)c1cc(-c2ccc(/C=C3\NC(=O)N(c4ccc(Cl)cc4)C3=O)o2)ccc1Cl	2	-3	-4	-6	?	1
CC(C)CCn1c(=O)c2sccc2n2c(CCCC(=O)NCc3ccc(F)cc3)nnc12	1	-6	-2	4	-8%	0
CCc1cccc(C)c1NC(=O)CN1C(=O)c2ccccc2Sc2ncccc21	4	6	-1	-4	-18%	0
Cc1cc(C)cc(OCC(=O)N2CCC(c3nc4ccccc4o3)CC2)c1	-1	-6	0	-2	-24%	-1
O=C1c2ccccc2C2(c3ccccc3)N1CCN2C(=O)C(Cl)(Cl)Cl (configuration not stated)	0	-7	-3	0	-14%	-1
SMILES	D1 agonist	D1 antagonist	D1 PAM	TRHR PAM	USP1-UAF1 inh	TRHR agonist
COc1ccc(N=Cc2c(OC)ccc3ccccc23)cc1	/	/	/	/	-12%	/
NC1=C(Cl)C(=O)c2ccc(S(N)(=O)=O)cc2C1=O	/	/	/	/	1.3µM*	/
CC(=O)Nc1cccc(NC(=O)c2cc3c(=O)n4cccc(C)c4nc3n2C)c1	5	-1	-2	-2	4%	-1
CCN(C(=O)CSc1nc2ccccc2n1Cc1ccc(C(=O)OC)cc1)c1ccccc1	8	-1	0	-2	-15%	-2
N/C(CC(=O)NC1CCCCC1)=N\OCC(=O)Nc1ccc(Cl)c(Cl)c1	5	-94*	-1	3	-9%	1
CCc1ccc(OCC(=O)N(Cc2ccc(OC)cc2)C2CCS(=O)(=O)C2)cc1 (configuration not stated)	4	1	-1	-11	-19%	1
O=C(CSc1nc(C2CCCCC2)nc2ccccc12)NCc1ccc2c(c1)OCO2	5	-46*	-3	-2	-8%	1
CCOc1ccc2c(c1)sc1nc(=O)n(-c3ccc(Cl)c(Cl)c3)c(=O)n12	0	10	1	-1	?	0
COc1ccc(N2CCN(C(=O)NC3CC(=O)N(c4ccc(OC)cc4)C3)CC2)cc1 (configuration not stated)	5	-45*	-7	5	-10%	-3
CCC(=O)Nc1nnc(S(=O)(=O)N(C)Cc2ccccc2)s1	3	7	1	-2	-16%	0
CCc1ccc(CN(Cc2cn[nH]c2-c2ccc(OC)cc2)C(=O)Nc2ccc(Br)cc2)cc1	7	4	-2	1	-23%	-1
CCOC(=O)c1c(C)oc2ccc(N(C(=O)c3ccncc3)S(=O)(=O)c3ccc(Br)cc3)cc12	3	-57*	-5	-5	-25%	0
COc1cccc(CNC(=O)c2cccc(NC(=O)C3=C(C)OCCS3)c2)c1	4	-40*	-9	-2	?	-1
Cc1ccc(-n2ncc3c(N4CCCCCC4)ncnc32)cc1C	-5	4	0	-6	-17%	-1
COc1cc(-c2nnc(-c3ccc(S(=O)(=O)c4ccccc4)cc3)o2)cc(OC)c1OC	1	-31*	0	1	-12%	0
O=C(NCc1ccc2c(c1)OCO2)c1ccc(NC(=O)C2CCCO2)cc1 (configuration not stated)	-2	-12	2	-9	-3%	0
Cc1ccc(S(=O)(=O)/N=C2/NC(=O)/C(=C/c3cc([N+](=O)[O-])ccc3O)S2)cc1	218*	34	0	20	28µM*	0
CCN(CC)c1ccc2cc(C#N)c(=O)oc2c1	32*	-6	-3	-1	?	18
